Hits are enriched below; roughly 10% of the tested compounds scored in any of these assays.
VDR inhibitor = vitamin D3 receptor (human) inhibition; P11473; VDR-SRC2-3 peptide fluorescence polarization, 2 h; Potency, µM, for the others: max response, negative = inhibition, usual class: inhibitors; 0.93% of 400,000 active; AID 504847; note: potency is the fitted concentration of half-maximal effect
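Measured by FP: displacement of SRC2-3 coactivator peptide from VDR by library compounds, following a two-hour ambient incubation.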
PLK1 PBD inh = PLK1 (human) polo-box domain binding inhibition; P53350; Plk1 PBD binding of FITC phosphopeptide, fluorescence polarization; Potency, µM, inactives show max response, negative = inhibition, hits mostly inhibitors; 2.8% of 360,000 active; AID 720504; note: potency is the fitted concentration of half-maximal effect; series mostly up to about 57 µM; nearly all actives have a fitted effect of over 65% in size
Target sequence (P53350 whole entry, looked up, the tested form may be a part): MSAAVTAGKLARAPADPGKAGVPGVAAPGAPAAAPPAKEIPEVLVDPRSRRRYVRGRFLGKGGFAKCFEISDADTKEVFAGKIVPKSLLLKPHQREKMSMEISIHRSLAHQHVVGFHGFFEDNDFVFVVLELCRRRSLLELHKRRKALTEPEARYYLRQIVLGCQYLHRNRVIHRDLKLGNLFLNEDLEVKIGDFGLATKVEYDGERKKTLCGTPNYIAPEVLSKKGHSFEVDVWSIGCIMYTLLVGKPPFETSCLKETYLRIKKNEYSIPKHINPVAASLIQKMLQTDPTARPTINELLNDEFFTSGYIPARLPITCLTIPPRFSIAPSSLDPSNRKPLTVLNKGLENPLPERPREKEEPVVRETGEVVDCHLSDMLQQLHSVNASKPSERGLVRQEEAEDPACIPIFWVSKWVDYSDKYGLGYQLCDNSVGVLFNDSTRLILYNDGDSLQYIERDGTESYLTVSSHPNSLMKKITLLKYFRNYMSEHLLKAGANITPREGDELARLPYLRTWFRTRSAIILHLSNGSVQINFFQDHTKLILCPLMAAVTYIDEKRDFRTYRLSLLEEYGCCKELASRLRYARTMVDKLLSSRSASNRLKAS
MmCpn inh = M. maripaludis TRiC chaperonin inhibition; Potency, µM (titrated, usually from 76.9 µM), without a hit: top-dose activity, negative = inhibition, usual class: inhibitors; purified Mm-Cpn ATPase, ADP Transcreener TR-FRET; AID 504842; 0.031% of 330,000 active; note: potency is the fitted concentration of half-maximal effect; nearly all actives have a fitted effect of over 80% in size
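Measured: ADP formation by purified Mm-CPN. Conditions: 25 nM protein, 10 uM ATP, Tris pH 7.4 with Mg2+, K+ and DTT, 37°C for 30 min. Detection: Transcreener HTRF after 30 min at room temperature.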
Sfp inh = inhibitors of Bacillus subtilis Sfp phosphopantetheinyl transferase. Biochemical Sfp PPTase activity, qHTS. AID 1490. Q9F4F7. 3.5% of 310,000 active. Potency, µM, for inactives: largest response in the series, negative = inhibition, most hits filed as inhibitors;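 note: the enzyme is Sfp with the accession as filed and its product quenches rhodamine fluorescence; potency is the fitted concentration of half-maximal effect; 0% = enzyme reaction without inhibitor and -100% = no enzyme wells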
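Reaction rates are the 30-min fluorescence difference (ex 525, em 598 nm) in wells containing 15 nM Sfp, 5 uM rhodamine-CoA and 12.5 uM BHQ-2-YbbR at pH 7.6 with 10 mM MgCl2.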
G9a block = G9a (human) methyltransferase inhibition; 8.8% of 350,000 active; G9a H3K9 monomethylation, AlphaScreen, 2 h; Potency, µM (titrated, usually from 102 µM), without a hit: top-dose activity, negative = inhibition, most hits filed as inhibitors; note: potency is the fitted concentration of half-maximal effect; nearly all actives have a fitted effect of over 75% in size
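Methyltransferase reactions run at room temperature for 2 h (20 nM enzyme, 500 nM biotin-H3K9 peptide, 20 uM SAM) after a 15 min compound preincubation; product detected by AlphaScreen beads and anti-H3K9me1 antibody.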
CCT modulator = modulators of cytosolic chaperonin (CCT/TRiC) activity; purified chaperonin ATPase assay, HTRF ADP detection, 30 min; activity change, % (no concentration beside the values), hits read low; 0.3% of 360,000 active; AID 651819; in the data active = activity change below about -30%
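Nucleotide hydrolysis assay: TRiC at 20–40 nM final (set by batch activity) with 10 uM ATP, 30 min at 37 °C, in presence of 76 uM compound. Detection by competitive ADP HTRF, 30 min ambient.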
Numbers without * were called inactive; [ ] = another dose, or the depositor's remark. Unless noted, calls come from the whole dose curve; as a rule, active = well fitted curve in the direction sought with a large enough effect; inconclusive = small, poorly fitted or top-dose-only effect, or another doubt; inactive = no such curve, though single readings can be large; an effect the other way counts as inactive or inconclusive. Unless noted, % is set by controls: 0 for no effect and ±100 for the full control effect.

Screening C=CCC(C)(NCc1ccccc1)c1ccccc1 (configuration not stated) returned VDR inhibitor inconclusive, PLK1 PBD inh 21µM*, MmCpn inh 2%, Sfp inh 2%, G9a block 14%[59 µM] and CCT modulator -1.
For OC(COc1ccc(F)cc1)CN1CCN(CC(O)COc2ccc(F)cc2)CC1 (configuration not stated) the results were VDR inhibitor 1%, PLK1 PBD inh -7%, MmCpn inh -1%, Sfp inh 0%, G9a block 14% and CCT modulator -2.
CC1=CC(=C(C#N)c2nc3ccccc3s2)C=C(C)N1c1ccc(F)cc1 was read as VDR inhibitor 1%, PLK1 PBD inh 21µM*, MmCpn inh 0%, Sfp inh 7%, G9a block 75%[59 µM] and CCT modulator 0.
`Cc1cc(Cl)c2oc(C(=O)N3CCN(C(=O)c4ccco4)CC3)c(C)c2c1` gave VDR inhibitor -9%, PLK1 PBD inh -27%, MmCpn inh -2%, Sfp inh -16%, G9a block inconclusive and CCT modulator 0.
`O=S(=O)(O)Sc1ccccc1` gave PLK1 PBD inh 6µM* and CCT modulator 1.
For O=C(CSc1nnc(CNC(=O)c2ccco2)o1)Nc1ccccc1C(F)(F)F the results were VDR inhibitor 6%, PLK1 PBD inh 8%, MmCpn inh 2%, Sfp inh 5%, G9a block 2%[0.501 µM] and CCT modulator -1.
Screening CCOc1ccc(CC(=O)NNC(=S)Nc2ccccc2)cc1Br returned VDR inhibitor -9%, PLK1 PBD inh inconclusive, MmCpn inh 2%, Sfp inh 10%, G9a block 25µM* and CCT modulator 0.
For COc1ccc(C(=O)NCC(c2cccnc2)N2CCc3ccccc3C2)cc1 (configuration not stated) the results were VDR inhibitor 8% and G9a block -6%[59 µM].
For CCn1c(SCC(=O)N/N=C/C=C/c2ccco2)nc2ccccc21 the results were VDR inhibitor inconclusive, PLK1 PBD inh inconclusive, MmCpn inh 2%, Sfp inh 45µM*, G9a block 6.3µM* and CCT modulator -1.
`CSc1oc(-c2cccs2)nc1S(=O)(=O)c1ccccc1` gave VDR inhibitor -21%, PLK1 PBD inh inconclusive, MmCpn inh inconclusive, Sfp inh 89µM* and CCT modulator -3.
`O=C(O)C(=O)Nc1nc(-c2ccc3c(c2)OCCO3)cs1` gave VDR inhibitor 15%, PLK1 PBD inh -4%, MmCpn inh 0%, Sfp inh -28%, G9a block 32µM* and CCT modulator 2.
For COc1ccccc1NC(=O)Nc1nn(C)c2cccc(N(C)C)c12 the results were VDR inhibitor -1%, PLK1 PBD inh -6%, MmCpn inh -1%, Sfp inh -10%, G9a block 14µM* and CCT modulator -6.
For Cc1cc(=O)[nH]c(SCC(=O)NCc2ccco2)n1 the results were VDR inhibitor 3%, PLK1 PBD inh inconclusive, MmCpn inh -1%, Sfp inh -7%, G9a block inconclusive and CCT modulator 0.
`CCC1=C(OC(=O)N(CC)CC)N2C(=O)OC(=NCCOC)[C@]2(C)[C@H]2C1=CC[C@H]1C(=O)N(CC(=O)OC)C(=O)[C@H]12` gave Sfp inh 5%.
For COc1cc2c(c(OC)c1OC)-c1ccc(OC)c(=O)cc1[C@@H](NC=O)CC2 the results were VDR inhibitor 15% and Sfp inh 10%.
`O=C(CCC(=O)N1CCN(c2cccc(Cl)c2)CC1)N1CCN(c2ccccc2)CC1` gave VDR inhibitor -18%, PLK1 PBD inh -10%, MmCpn inh 1%, Sfp inh 12% and CCT modulator -1.
